# A selection: hits, their analogues and other compounds. The true share with any hit is near 1.1%.
# Mtb BioA inh – M. tuberculosis BioA enzyme inhibitors, primary screen, biochemical, plate reader, single point, HTS; 7,8-diaminopelargonic acid synthase BioA (Mycobacterium tuberculosis); purified M. tuberculosis BioA enzyme; inhibition, % at 9.99 µM; 360,000 tested, 0.096% active; AID 602481, 2012; in the data active = inhibition above about 40%; inconclusive = no clear call, values can overlap the other calls
# PrP 5UTR inh – inhibition of PrP 5' UTR reporter expression; cell-based PrP 5' UTR mRNA reporter, plate reader; inhibition, % (test concentration not listed); 340,000 tested, 0.35% active; AID 488862, 2010; in the data active = inhibition above about 52%
# PfHsp40 yeast – rescue of yeast from PfHsp40 toxicity, primary screen, S. cerevisiae, ATP luminescence; AID 504582, 2011; growth rescue, % at 12.5 µM; 340,000 tested, 0.68% active; S. cerevisiae expressing PfHsp40, growth rescue; in the data active = growth rescue above about 28%, passing the limit was not always enough; inconclusive = no clear call, values can overlap the other calls;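 also: yeast W303a lacking pdr1 and pdr3 grown in galactose medium; growth measured after three days at 30 °C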
# FadD28 FP inh – inhibitors of FadD28 bisubstrate probe binding, primary screen, biochemical, fluorescence polarization, single point; inhibition, % at 12.5 µM; 360,000 tested, 0.22% active; in the data active = inhibition above about 8.5%, passing the limit was not always enough; inconclusive = no clear call, values can overlap the other calls
# TcdB inh – TcdB glycohydrolase inhibitors, primary screen, biochemical, single point, plate reader. TcdB glycohydrolase enzymatic assay. 350,000 tested, 0.24% active. inhibition, % at 9.99 µM. Toxin B (Clostridioides difficile), P18177; in the data active = inhibition above about 10%
# Numbers stand for hits; 0 = inactive; ? = inconclusive; - = no result shown.
SMILES,Mtb BioA inh,PrP 5UTR inh,PfHsp40 yeast,FadD28 FP inh,TcdB inh
COCC#Cc1cnc2c(c1)C(=O)N([C@@H](C)CO)C[C@@H](C)[C@@H](CN(C)C(=O)Cc1cccnc1)O2,-,-,-,-,0
Oc1ccc(N=Nc2ccccc2-c2nn[nH]n2)c(O)c1,0,0,0,22,0
Nc1ccc2c(c1)Nc1ccccc1CC2,-,0,0,0,15
Cn1cc(C[C@@H](N)C(=O)O)c2ccccc21,-,-,-,-,0
O=C1C=C(N2CC2)c2ccccc2C1=O,0,-,-,8.9,0
COc1ccc(CSCC(=O)Nc2ccc(S(=O)(=O)N3CCCCCC3)cc2)cc1,-,0,0,11.8,-
COc1ccc(C(c2c(O)ccc3ccccc23)N2CCOCC2)c(OC)c1 (centres undefined),0,0,410,0,-
COc1ccc(C(C#N)=Cc2ccc(OC)c(OC)c2)cc1,0,-,-,0,0
CN1CCN(C(c2ccccn2)c2cc(Cl)c3cccnc3c2O)CC1 (centres undefined),-,0,401,0,0
C[C@H](CO)N1C[C@H](C)[C@H](CN(C)S(=O)(=O)c2ccc(F)cc2)Oc2c(NC(=O)C3CCOCC3)cccc2C1=O,0,-,-,-,0
COc1ccc(C(=O)NC(CC(=O)O)c2cc([N+](=O)[O-])ccc2Cl)c(SC)c1 (centres undefined),-,0,0,0,33.7
Cc1cc(NC(=O)c2c(F)cccc2F)n(-c2nc3ccccc3[nH]2)n1,0,0,0,0,-
CCc1ccc(S(=O)(=O)Nc2cc(SCC(=O)O)c(O)c3ccccc23)cc1,-,0,0,0,0
O=C(Cc1ccccn1)N1CC(=O)N2[C@H](CO)[C@@H](c3ccc(C#CCC4CCCC4)cc3)[C@H]2C1,-,-,-,-,0
C[C@@H]1CCCCO[C@H](CN(C)C(=O)CCCN(C)C)[C@@H](C)CN([C@H](C)CO)C(=O)c2cc(NS(=O)(=O)c3ccc(F)cc3)ccc2O1,0,-,-,-,0
Cc1cccc(C(=O)NNC(=S)NC(=O)c2ccccc2)c1,0,0,127.2,0,0
Cc1cc(C)nc(SCc2cc(=O)c(OC(=O)c3ccc(S(=O)(=O)N(C)C)cc3)co2)n1,0,0,90,0,-
O=C(Cc1ccccc1)Nc1nc(-c2ccc(F)c(F)c2)cs1,0,0,0,0,0
Fc1ccc(Nc2nnc(C(F)(F)F)s2)cc1Cl,0,0,148.9,0,0
O=C(CSc1ccc2nnc(-c3ccc(F)cc3)n2n1)N1CCOCC1,0,0,0,0,23.5
Cc1ccc(CSCCNC(=O)c2ccc(C)cc2)cc1,-,0,-,0,0
Fc1ccc2[nH]c3c(N4CCc5ccccc5C4)ncnc3c2c1,0,-,-,0,0
O=c1ccc2cc3c([nH]c4ccc(Br)cc43)oc-2c1O,0,0,228.3,21.5,-
C[C@@H]1CN([C@H](C)CO)C(=O)c2cccc(NS(C)(=O)=O)c2O[C@@H]1CN(C)C,0,-,-,-,0
CCC(=O)c1ccc(OCC(=O)Nc2nc(-c3cccnc3)cs2)cc1,0,0,0,0,0
SMILES,Mtb BioA inh,PrP 5UTR inh,PfHsp40 yeast,FadD28 FP inh,TcdB inh
Cc1cc(-c2ccc(N3CCOCC3)cc2)nc2ccccc12,-,0,0,0,0
COc1ccc2c3c([nH]c2c1)[C@@H](CO)N(C(C)=O)CC31CCN(C(=O)c2cccc(F)c2)CC1,-,-,-,-,0
O=C(O)c1ccc(N/N=C/c2ccc(-c3cccc(Cl)c3)o2)cc1,0,0,0,9.9,0
Cc1noc(C)c1NC(=O)N[C@@H]1C=C[C@@H](CC(=O)N2CCN(C)CC2)O[C@H]1CO,0,-,-,-,0
COc1cc2c(c(OC)c1OC)-c1ccc(O)cc1[C@@H](NC(C)=O)CC2,0,68.0,0,0,0
COc1ccc([N+](=O)[O-])c(S(=O)(=O)c2ccccc2)n1,0,-,-,0,0
O=C(C[C@H]1C=C[C@H](NS(=O)(=O)c2ccc(F)cc2)[C@@H](CO)O1)NCCc1ccncc1,0,-,-,-,0
O=[N+]([O-])c1ccc(Cl)cc1Sc1nc2ccccc2o1,0,0,165,0,0
Cc1ccc(OCCC(=O)OCC(=O)Nc2cc(S(=O)(=O)N(C)C)ccc2C)cc1,-,0,32,0,0
CC(C)(C)C(=O)C1=C(O)C(=O)N(c2ccccc2)C1c1ccccc1 (centres undefined),0,0,0,0,21.9
C[C@@H]1CN([C@@H](C)CO)C(=O)Cc2cc(NC(=O)Cc3ccccc3)ccc2O[C@@H]1CN(C)Cc1ccncc1,0,-,-,-,0
O=C(O)CSc1cc(NS(=O)(=O)c2cccc([N+](=O)[O-])c2)c2ccccc2c1O,0,0,96.5,0,0
COC(=O)c1c(NC(=O)C(C)(C)C)csc1C,-,0,38,0,0
C[C@@H]1CN([C@H](C)CO)C(=O)c2cc(C#Cc3ccccc3)cnc2O[C@H]1CN(C)C(=O)CCN1CCCCC1,0,-,-,-,0
O=C(O)/C=C\C(=O)Nc1ccccc1F,0,0,37.0,0,0
COc1ccc(S(=O)(=O)N[C@H]2CC[C@H](CCn3cc(-c4ccccc4F)nn3)O[C@H]2CO)cc1,0,-,-,-,0
S=C(NCCc1ccccc1)Nc1ncccn1,0,0,0,0,10.6
Cc1nnc(SCC(=O)NC(=O)NC(C)(C)C)n1N,-,0,52,0,-
COc1ccc(NC(=O)N(C)C[C@H]2OCCCC[C@H](C)Oc3ccc(NS(=O)(=O)c4ccc(F)cc4)cc3C(=O)N([C@@H](C)CO)C[C@H]2C)cc1,0,-,-,-,0
C[C@H]1CN([C@@H](C)CO)C(=O)Cc2cc(NC(=O)CCN3CCOCC3)ccc2O[C@H]1CN(C)S(=O)(=O)c1ccccc1,0,-,-,-,0
C[C@@H]1CN([C@@H](C)CO)C(=O)Cc2cc(NC(=O)CCC(F)(F)F)ccc2O[C@H]1CN(C)C(=O)NC1CCCCC1,0,-,-,-,0
COc1ccc(/C=C/c2cc(C(=O)O)c3ccccc3n2)cc1,0,71.3,0,0,0
O=C(CCN1CCCCC1)NCC[C@H]1CC[C@@H](NC(=O)C2CCC2)[C@H](CO)O1,0,-,-,-,0
